Assay results from PubChem BioAssay AID504941 (Broad Institute, 2011).
Out of some 1,200 compounds screened, about 170 (14%) were called active. The rule behind the calls is not given here. Only a sample is shown. Potency and affinity values are given separately.

Experiment: E. coli Tat export inhibitors, dose response, cherry-pick, set 2, plate reader (AID 504941)
Conditions: E. coli Tat transport reporter; series mostly up to 38 µM; activity change, negative = inhibition: at the top concentration

Activity change, negative = inhibition, inactive:
CCCCNC(=O)CCCn1c(=O)[nH]c2ccc(Br)cc2c1=O -10.4%
O=C1OCc2ccc(NC(=O)C3CC3)cc21 -7.47%
OCCN1CCN(C(=S)Nc2ccc(Oc3ccccc3)cc2)CC1 -21.3%
Cc1ccc(CC(=O)NCCS(=O)c2ccc(Cl)cc2)cc1 (stereo unspecified) 12.3%
Cc1ccc(CS(=O)(=O)CCC(=O)NCCCN2CCCC2)cc1 2.96%
O=C(CN1C(=O)NC2(CCCCC2)C1=O)NCc1cccs1 22.5%
COCn1c(-c2cccc(Br)c2)nc2ccccc21 21.4%
COc1cc(Cl)ccc1OCc1cc(C(=O)NCC(C)(C)N2CCOCC2)no1 -6.94%
CSc1ccccc1OCc1cc(C(=O)N(C)Cc2c(C)n[nH]c2C)no1 12.3%
NS(=O)(=O)c1ccc(NC(=O)CSc2nnc(-c3ccc(O)cc3)o2)cc1 8.57%
O=C(CSc1nnc(-c2cccnc2)o1)Nc1ccc(Cl)cc1 12.1%
CC(=O)N1Cc2cc([N+](=O)[O-])ccc2Oc2ccccc21 12.2%
CC(=O)NC(Cc1cnc[nH]1)C(=O)O (stereo unspecified) 6.77%
CCCN(C(=O)Cn1c(C(F)(F)F)nc2ccccc21)C1CCS(=O)(=O)C1 (stereo unspecified) 8.26%
O=C(NCc1ccccc1)c1ccc(F)c(F)c1 7.16%
O=C(NCc1ccccc1)c1ccc(Br)o1 -13.9%
Cc1ccc(OCCNC(=O)c2cc(-n3cnnc3)ccc2Cl)cc1C -6.14%
C[C@@H]1O[C@@H](Oc2c(-c3ccc(O)c(O)c3)oc3cc(O)cc(O)c3c2=O)[C@H](O)[C@H](O)[C@H]1O 12.2%
COc1ccc(Cl)cc1NC(=S)NCc1cccnc1 22.5%
CC(NC(=O)c1ccc([N+](=O)[O-])o1)C12CC3CC(CC(C3)C1)C2 (stereo unspecified) 15.2%
CC(C)N1CCc2c(sc(NC(=O)c3ccc(S(=O)(=O)N4CCc5ccccc54)cc3)c2C(N)=O)C1 34.7%
COc1ccccc1N1CCN(C(=O)c2cc3c(=O)n4ccccc4nc3s2)CC1 11%
Cc1ccc(NC(=O)CSc2nccn2C)cc1F 17%
CCCNC(=O)c1cc(C)no1 6.59%
COc1ccc(NC(=O)Cn2ncc(Cl)c(Cl)c2=O)cc1S(=O)(=O)N1CCOCC1 2.91%
COc1ccc(S(=O)(=O)N2CCC(C(=O)NCc3cccnc3)CC2)cc1OC 2.11%
O=c1[nH]c2ccc(S(=O)(=O)N3CCCCC3)cc2s1 17%
CN(C)C(=S)Nc1ccc2ccccc2c1 -3.63%
O=C(Cn1cc(C(F)(F)F)ccc1=O)OCC(=O)c1ccc[nH]1 11.2%
COc1ccc(/C(C)=N/NC(=O)CNC(=O)c2ccncc2)c(OC)c1 -12.5%
Cc1c(Cl)cccc1NC(=O)C1NC(=O)CC1c1ccccc1 (stereo unspecified) -18%
COC(=O)CSc1ccc(C#N)c(SCC(=O)OC)c1 -25.3%
CCC1Oc2nc(SC)nnc2-c2ccccc2N1C(=O)c1ccccc1 (stereo unspecified) 4.65%
CCC(CC)C(=O)Nc1nnc(S(=O)(=O)N2CCCCCC2)s1 -1.1%
CCOC(=O)c1cc(C)sc1NC(=O)C(c1ccccc1)c1ccccc1 -30.7%
CCOc1ccc(NC(=O)CN2C(=O)/C(=C3\SC(=S)N(C4CCS(=O)(=O)C4)C3=O)c3ccccc32)cc1 (stereo unspecified) 8.88%
Cc1cc(C)c(NS(=O)(=O)c2ccc3c(c2)NC(=O)CCS3)c(C)c1 -14.1%
O=C(COC(=O)/C=C/c1ccc(F)cc1)Nc1nnc(-c2ccccc2)o1 34.7%
Cc1cc(C(=O)CSc2nnc(-c3ccc4c(c3)OCO4)o2)c(C)n1-c1ccc(F)cc1 3.43%
O=C(Cn1cc([N+](=O)[O-])cn1)N1CCN(c2ccccc2)CC1 11.2%
COC(=O)C1C(O)C(C)C(O)C(C)(O)/C=C\C=C(/C)C(=O)Nc2c(C)c(OC(C)=O)c3c(c2O)C(=O)C(C)=C2OCOC(=C23)/C(C)=C/C(C)(O)C(O)C(C)C1O (stereo unspecified) -24.2%
COc1ccc(S(=O)(=O)N2CCC(C(=O)N3CCN(C)CC3)CC2)cc1Cl -4.18%
COc1ccc(OC)c(S(=O)(=O)N2CCC(C(=O)NC3CC3)CC2)c1 19.3%
CCOc1ccc(NC(=O)CNC(=O)Cc2ccccc2)cc1 4.14%
COC(=O)c1ccc(CNC(=O)C2CCC(=O)N(Cc3ccccn3)C2)cc1 (stereo unspecified) -28.2%
CNC1=CC(=O)CC(c2ccccc2)C1 (stereo unspecified) 12.6%
CCCCCn1c(CNC(=O)c2cccs2)nc2ccccc21 -1.52%
O=C(Nc1c2c(nn1-c1ccccc1)CS(=O)(=O)C2)c1cccs1 -5.38%
O=C(COC(=O)c1cccc(S(=O)(=O)N2CCc3ccccc32)c1)Nc1ncc(C(F)(F)F)cc1Cl 14.6%
Cc1cccnc1NC(=O)c1cccc(S(=O)(=O)N2CCCc3ccccc32)c1 -14%
Cc1nc(NC(=O)/C=C/c2ccccc2)sc1C(=O)N(C)C 0.771%
CC(NC(=O)CSc1nc2sc3c(c2c(=O)n1-c1ccccc1)CCCC3)c1ccccc1 (stereo unspecified) 6.92%
CCn1c(C)cc(/C=C2/NC(=O)N(Cc3ccccc3F)C2=O)c1C 10.6%
O=C(COc1ccc2c3c(c(=O)oc2c1)CCCC3)NCC(O)c1ccccc1 (stereo unspecified) 4.93%
O=C(COc1ccc2c3c(c(=O)oc2c1)CCCC3)NCCCn1ccnc1 16.2%
c1ccc(-n2c(SCC3CCCCO3)nnc2-c2cccs2)cc1 (stereo unspecified) -12.4%
Cc1noc(C)c1COc1ccccc1C(=O)NC1CCC(C)CC1 (stereo unspecified) -7.29%
CCN(CC)CC(=O)N(CC(=O)Nc1c(C)cc(C)cc1C)C1CCCCC1 -9.21%
O=[N+]([O-])c1ccc(O)c(/C=N/Nc2nc3ccccc3[nH]2)c1 -11.5%
O=c1oc(-c2ccccc2)nc2sc3c(c12)CCCC3 -12.9%
O=C(O)CCCc1nc(-c2ccc(Cl)cc2)no1 -8.66%
COc1ccc(OCc2nnc(SCC(=O)N3C(C)CCCC3C)o2)cc1 (stereo unspecified) 13.9%
c1ccc(C2NCCc3ccccc32)cc1 (stereo unspecified) 39.2%
Nc1nnc(-c2cn(-c3ccccc3)nc2-c2ccc(Cl)cc2)o1 -4.94%
O=C(COC(=O)C12CC3CC(CC(Br)(C3)C1)C2)Nc1cccnc1Cl 7.63%
CSc1ncccc1C(=O)OCC(=O)N(C)c1c(N)n(Cc2ccccc2)c(=O)[nH]c1=O 33.1%
O=C(OCC(=O)N1CCCC1=O)c1cccc(S(=O)(=O)N2CCOCC2)c1 17%
COc1ccc(NC(=O)CC2(CC(=O)O)CCCC2)cn1 1.15%
O=C(Nc1nc2c(s1)CCCC2)c1cccc(S(=O)(=O)N2CCCc3ccccc32)c1 -28%
O=C(CCSc1ccccc1)NCC1CCCO1 (stereo unspecified) -12.9%
CN(C(=O)c1cc2sccc2n1C)C1CCCCC1 -5.46%
O=C(C1CCCO1)N1CCN(c2c3c(nc4cc(-c5ccc(F)cc5)nn24)CCC3)CC1 (stereo unspecified) 6.78%
CCOc1ccc(Br)cc1CNCCN1CCOCC1 8.37%
O=C(c1ccc2nc[nH]c2c1)N1CCN(c2ncc(C(F)(F)F)cc2Cl)CC1 -6.11%
Cn1c(SCC(=O)NCc2cccs2)nnc1-c1ccc(S(=O)(=O)N2CCCC2)cc1 4.13%
CN(C)S(=O)(=O)c1cccc(NC(=O)C2CCN(S(=O)(=O)c3cccs3)CC2)c1 -4.43%
O=C(Cn1cc2c(n1)CCCCC2)N1CCc2ccccc2C1 -0.285%
CC(/C=N/NC(=O)c1n[nH]c2c1CCC2)=C\c1ccccc1 -7.52%
CCC(CO)NC(=O)c1cccc(S(=O)(=O)N2c3ccccc3CC2C)c1 (stereo unspecified) -5.23%
CC(C)S(=O)(=O)C1=NSC2=NC(=O)/C(=C\c3ccc(-c4cccc(C(=O)O)c4)o3)C(=N)N21 -12.2%
O=C(Nc1cc(N2CCOCC2)ncn1)c1ccccc1 13.4%
O=C(O)c1ccc(NC2=C(N3CCOCC3)C(=O)c3ccccc3C2=O)cc1 0.607%
O=C(COC(=O)Cn1cnc2ccccc2c1=O)NCC12CC3CC(CC(C3)C1)C2 4.59%
CC(=O)NC1=NN(C(C)=O)C2(S1)C(=O)N(C(C)C)c1ccc(C)cc12 (stereo unspecified) 5.85%
Cc1cc(-c2c(C)[nH]n(-c3ccc(Cl)cc3)c2=O)n(-c2ccc(Cl)cc2)n1 13.9%
COC(=O)COc1cc2ccccc2cc1C(=O)Nc1ccccc1 20.3%
O=[N+]([O-])c1cccc(COc2cccc(CN3CCCCC3)c2)c1 2.01%
CS(=O)(=O)N1CCN(C(=O)c2cccnc2)CC1 -7.67%
CC1(C)CC(=O)C=C(NCCN2CCN(C(=O)Nc3ccccc3)CC2)C1 0.237%
CC(C)(C)NC(=O)C[C@H]1C[C@H](C(=O)N2CCOCC2)[C@@]2(CCC3CCCC3)c3[nH]c4cc(-c5ccco5)ccc4c3CCN2C1=O 18.4%
O=C(NCc1cccc(Cl)c1)c1cnn2c1NC(c1ccco1)CC2C(F)(F)F (stereo unspecified) 25.9%
O=C(CSc1nc2ccccc2c(=O)[nH]1)N1CCN(c2ccccc2F)CC1 2.64%
CC1Cc2cc(/C(O)=C3/C(=O)C(=O)N(Cc4ccco4)C3c3cccs3)ccc2O1 (stereo unspecified) -10.5%
O=C(CNc1ccc(Cl)cc1)c1ccc(Br)cc1 7.08%
CC(C)c1ccc(OCC(=O)NC2=NCCS2)cc1 0.906%
CCCCOC(=O)C1=C(C)NC(=O)NC1c1ccc2c(c1)OCO2 (stereo unspecified) 3.59%
CCN1CCCC1CNC(=O)C(=O)NC(C)C (stereo unspecified) -9.28%
COc1cc(CNCc2ccccn2)ccc1OCc1c(Cl)cccc1Cl 7.91%
Cc1c(NC(=O)Nc2ccccc2)cccc1[N+](=O)[O-] -14%
CC1CN(S(=O)(=O)c2ccc(C(=O)Nc3ccccc3F)cc2)CC(C)O1 (stereo unspecified) -8.54%
Clc1ccc(C2[C@H]3CN(Cc4cccnc4)[C@H](c4ccccc4)C34CC2(c2ccccc2)C4)cn1 (stereo partly specified) 10.2%
Cc1ccc(NC(=O)CCCc2nc3ccccc3s2)c(O)c1 -3.12%
Cc1cnc(C(=O)OCC(=O)Nc2sc3c(c2C#N)CCC3)cn1 4.32%
N#Cc1cn(CC(=O)N2CCCc3ccccc32)c2ccccc12 46.6%
COc1cc(S(=O)(=O)Nc2cc(C)cc(C)c2)ccc1F 3.51%
COc1ccc(OC2OC3COC(c4ccco4)OC3C(O)C2NC(C)=O)cc1 (stereo unspecified) 16.8%
